This passage reports Potency results from PubChem BioAssay (NCATS).

Molecules are shown by their SMILES. Records with an inconclusive call do not appear. Where a call stands in place of a potency, no number is given. Calls of active or inactive are those of the source. The call rests on the fitted dose curve; in most records, active means well fitted inhibition curve with a large enough effect; inconclusive means small, poorly fitted or top-dose-only effect; inactive means no such curve, though single readings can be large or run the other way.

The target in this assay is Retinaldehyde dehydrogenase 3 (Homo sapiens) (UniProt P47895). The assay is described as follows: qHTS for Inhibitors of the Aldehyde Dehydrogenase Family (ALDH1A3) Primary screen (AID 2061315). Particulars: ALDH inhibition qHTS; series mostly up to 56 µM. A general note: qHTS replaces the single test concentration by a dilution series.
Consider `CCOC(=O)c1[nH]c2c(c1C)C(=S)CC(c1ccco1)C2` (stereo not drawn), for which the Potency result is “inactive”.

With `CC(C)(C)c1ccc(S(=O)(=O)c2cnc(SCC(=O)Nc3ccc(F)c(Cl)c3)[nH]c2=O)cc1`, the Potency result was “inactive”.

Consider `O=C1Nc2ccc(Cl)cc2/C1=C\c1cc(Cl)c(O)c(Cl)c1`, for which the Potency result is “inactive”.

On to `CN(C)c1ccc(-c2cc[nH]c(=O)c2N)cc1`, for which the Potency entry was “inactive”.

For the compound `O=C1Nc2cc(Cl)ccc2/C1=C\c1cc(Cl)c(O)c(Cl)c1`, the Potency result is “inactive”.

`Cc1sc(NC(=O)Cc2ccc3c(c2)OCO3)nc1-c1ccc2c(c1)CCN2`: the Potency result was “inactive”.

`Cc1cc(C)nc(NC(=S)N2CCN(c3ccc4cn(C)nc4c3)CC2)c1`: the Potency result is “inactive”.

As to `NC(=O)C1CCN(c2nc(-c3ccc4ccccc4c3)cs2)CC1`, the Potency result is “inactive”.

With `Cc1ccc(S(=O)(=O)Nc2cnccc2C(=O)Nc2nc(C(=O)O)cs2)cc1`, the Potency entry was “inactive”.

With `COc1ccc(C(=O)N(Cc2ccco2)Cc2ccco2)c(O)c1`, the Potency entry was “inactive”.

In the case of `O=C(O)CN1C(=O)/C(=C/c2ccc(-c3cccc(Cl)c3)o2)SC1=S`, the Potency entry was “inactive”.

For `CN1CCN(c2ccc(NC(=O)CN(C)Cc3c(O)ccc4ccccc34)cc2)CC1`, the Potency entry was “inactive”.

For the compound `O=C1Cc2cc(S(=O)(=O)N3CCN(c4ccc(F)cc4)CC3)ccc2N1`, the Potency result is “inactive”.

As for `Cc1nc(C(C)Nc2ncnc3ccc(-c4ccc5c(c4)OCO5)cc23)cs1` (stereo not drawn), the Potency entry was “inactive”.

Regarding `O=C(O)c1ccc2c(c1)C(=O)N(CCc1ccc(O)cc1)C2=O`, the Potency result is “inactive”.

`COc1ccc(C2Nc3ccccc3C(=O)N2Cc2ccco2)cc1COc1ccc(N)cc1` (stereo not drawn): the Potency result is “inactive”.

As to `O=C1Cc2cc(S(=O)(=O)N3CCNCC3)ccc2N1`, the Potency result was “inactive”.

In the case of `CN(C)c1cccc(-c2cnc(N3CCC(c4ncc[nH]4)CC3)s2)c1`, the Potency entry was “inactive”.
